Test results taken from PubChem BioAssay (NCATS).
Inconclusive results are not listed. Unmarked numbers belong to inactive results. Activity calls are given as the source filed them. The call rests on the fitted dose curve; in most records, active means well fitted inhibition curve with a large enough effect; inconclusive means small, poorly fitted or top-dose-only effect; inactive means no such curve, though single readings can be large or run the other way.

target: Retinaldehyde dehydrogenase 3 (Homo sapiens) (UniProt P47895); experiment: qHTS for Inhibitors of the Aldehyde Dehydrogenase Family (ALDH1A3) Confirmatory screens (AID 2061311); details: ALDH inhibition qHTS; series mostly up to 46 µM; activity change, negative = inhibition: at the top concentration; further: nearly all actives have a fitted effect of over 60% in size
Potency means the concentration at half of the fitted maximal effect.

With `Cc1ccnc(NCc2ccc(O)c3ncccc23)c1` as the compound, how does the Potency read?
Its Potency is 7.12 µM (active).

With `CCc1noc(-c2cccn3c(CNC(=O)COc4ccc(F)cc4)nnc23)n1` as the compound, how does the Potency read?
Its Potency is 7.08 µM (active).

`CC(=O)Nc1sc2c(c1-c1cc3ccccc3o1)CCNC2` was tested. Which Potency did it give?
Its Potency is 11.3 µM (active).

With `Cc1ccnc(NC(=S)N2CCN(c3ccc(O)cc3)CC2)c1` as the compound, how does the Potency read?
The Potency was 12.7 µM (active).

target: Retinal dehydrogenase 2 (Homo sapiens) (UniProt O94788); experiment: qHTS for Inhibitors of the Aldehyde Dehydrogenase Family (ALDH1A2) Confirmation screens (AID 2061314); details: ALDH1A2 enzyme inhibition qHTS confirmation; series mostly up to 45.9 µM; activity, negative = inhibition: at the top concentration; further: nearly all actives have a fitted effect of over 65% in size; on activity, negative = inhibition: on the % scale 0 is the no-effect control and ±100 the full control effect

Which “activity, negative = inhibition” value does the source give for `CCc1ccc(C(=O)c2cnc3ccc(C)cc3c2S(=O)(=O)c2ccc(OC)cc2)cc1` here?
Its value is -15.4%.

`O=C1COCCN1C1CCN(S(=O)(=O)c2cccc(C(F)(F)F)c2)CC1` was tested. Which “activity, negative = inhibition” value did it give?
The value was -17.2%.

`CN(C)C(=O)CN1C(=O)CO[C@H](c2ccc(NS(=O)(=O)c3cccc(F)c3)cc2)[C@H]1CO` was tested. Which “activity, negative = inhibition” value did it give?
Its value is -2.17%.

How did the “outcome” value turn out when `CN1C(=O)c2cccn2CC1CNC(=O)c1cccc2nccnc12` (configuration not stated) was run?
Its value is “inactive”.

For `Cn1nc(C(=O)N2CCOCCNC(=O)CC2)c2ccccc21`, which “activity, negative = inhibition” value is on record?
The value was -13.3%.

Which “activity, negative = inhibition” value does the source give for `COc1cccc(-c2nnc(-c3ccccc3NC(=O)c3cccc(C(F)(F)F)c3)o2)c1` here?
The value was -1.27%.

`CC(=O)Nc1ccc(S(=O)(=O)N[C@@H]2C=C[C@@H](c3c(C)nn(-c4ccc(C(C)(C)C)cc4)c3C)C2)cc1` was tested. Which “activity, negative = inhibition” value did it give?
Its value is 2.6%.

How did the “activity, negative = inhibition” value turn out when `COc1cccc(-c2nn(-c3ccccc3)c(OC(C)=O)c2-c2ccc(NC(=O)C3CCCC3)cc2)c1` was run?
Its value is -11%.

With `CC(C)CN1C(=O)CO[C@H](c2ccc(NS(=O)(=O)c3cccc(F)c3)cc2)[C@H]1CO` as the compound, how does the “activity, negative = inhibition” value read?
Its value is -11.4%.

How did the “activity, negative = inhibition” value turn out when `Cc1ccc(S(=O)(=O)NC[C@H]2O[C@@H](CC(=O)NCCN3CCOCC3)[C@H](O)[C@@H]2O)cc1` was run?
The value was -15%.

With `CC(C)Oc1ccc(CNC(=O)C2CCCCN2S(=O)(=O)c2ccc(F)cc2)cc1` (configuration not stated) as the compound, how does the “outcome” value read?
Its value is “inactive”.

How did the “activity, negative = inhibition” value turn out when `O=C(CC1N=C2c3ccccc3N=C(SCc3cccc(F)c3)N2C1=O)NCc1cccs1` (configuration not stated) was run?
The value was -22.8%.

For `CCOc1ccc(CNC(=O)C2CCCCN2S(=O)(=O)c2ccc(F)cc2)cc1OC` (configuration not stated), which “activity, negative = inhibition” value is on record?
The value was -15.4%.

`Cc1ccc(CCNC(=O)c2c(C)oc3nc(C)nc(N4CCOCC4)c23)cc1` was tested. Which “activity, negative = inhibition” value did it give?
The value was -16.9%.

Which “activity, negative = inhibition” value does the source give for `COc1ccc(N2CCN(C(=O)c3cc(NS(=O)(=O)c4ccc(F)cc4)ccn3)CC2)cc1` here?
Its value is -15.3%.

`Cc1nn(-c2ccc3nnc(C)n3n2)c(C)c1CCC(=O)Nc1ccc(OC(F)(F)F)cc1` was tested. Which “outcome” value did it give?
The value was “inactive”.

How did the “activity, negative = inhibition” value turn out when `COc1cccc(-n2c(SCc3ccccc3C)nc3c([nH]c4ccccc43)c2=O)c1` was run?
The value was -24.5%.

For `CCN(CC)S(=O)(=O)c1ccc2c(c1)N(CC(=O)N1CCN(c3cccc(C(F)(F)F)c3)CC1)C(=O)CO2`, which “activity, negative = inhibition” value is on record?
The value was -100%.

`CC(C)Cn1c(=O)c(C(=O)NCc2cccs2)nc2cccnc21` was tested. Which “activity, negative = inhibition” value did it give?
Its value is -19.6%.

For `COc1ccccc1-c1[nH]nc2ncc(C(=O)NCCc3ccccn3)nc12`, which Potency is on record?
The Potency was 39.8 µM (active).

For `CC(=O)c1ccc(NC(=O)CCc2c(C)nn(-c3ccc4nnc(C)n4n3)c2C)cc1`, which “activity, negative = inhibition” value is on record?
Its value is -2.27%.

`Cc1cccc(-c2nc3c(cnn3-c3ccccc3)c(=O)n2-c2ccc(Cl)cc2)c1` was tested. Which “activity, negative = inhibition” value did it give?
Its value is 1.22%.

With `COc1ccc(C(CNC(=O)c2cccc([N+](=O)[O-])c2)N2CCOCC2)cc1` (configuration not stated) as the compound, how does the “activity, negative = inhibition” value read?
Its value is -16.6%.

With `Cc1cccc(C(=O)N2CCCC(N3CCN(c4cccc(C(F)(F)F)c4)CC3)C2)c1` (configuration not stated) as the compound, how does the “activity, negative = inhibition” value read?
The value was -4.09%.

For `O=c1c2cn[nH]c2nc(SCc2cccc(Br)c2)n1-c1ccc(Cl)cc1`, which “activity, negative = inhibition” value is on record?
The value was -14.6%.

Which Potency does the source give for `COc1ccc(-c2nc(CNS(=O)(=O)c3cccc(F)c3)cs2)cc1` here?
Its Potency is 5.76 µM (active).

Which “activity, negative = inhibition” value does the source give for `O=C(NCC(=O)N1CCOCC1)c1ccc(-c2cnc3ccccc3c2)cc1` here?
The value was -4.18%.

With `CCc1noc(-c2nc(Cc3cccc(F)c3)no2)n1` as the compound, how does the “outcome” value read?
The value was “inactive”.

How did the “outcome” value turn out when `COc1ccc(NS(=O)(=O)c2ccc3[nH]c(=O)ccc3c2)cc1OC` was run?
Its value is “inactive”.

With `Cc1ccc(Cc2nc3ccccc3nc2SCC(=O)Nc2cccc(C(F)(F)F)c2)cc1` as the compound, how does the “activity, negative = inhibition” value read?
Its value is -26.5%.

`CCCCOc1cccc(C(=O)Nc2cc(NC(=O)c3ccco3)ccc2OC)c1` was tested. Which “activity, negative = inhibition” value did it give?
Its value is -17.3%.

How did the “activity, negative = inhibition” value turn out when `CCc1nn2c(=O)c(S(=O)(=O)Nc3ccc(C(C)C)cc3)c(C)nc2s1` was run?
Its value is -1.75%.

Which “outcome” value does the source give for `CCOc1ccc(-c2cc(C(=O)NC(C)c3ccccc3)c3ccccc3n2)cc1` (configuration not stated) here?
Its value is “inactive”.

How did the “activity, negative = inhibition” value turn out when `COc1ccc(NC(=O)c2cc(S(=O)(=O)N3CCOCC3)ccc2OC)cc1` was run?
The value was -27.1%.

target: Aldehyde dehydrogenase 1A1 (Homo sapiens) (UniProt P00352); experiment: qHTS for Inhibitors of the Aldehyde Dehydrogenase Family (ALDH1A1) Confirmatory screens (AID 2061316); details: ALDH inhibition qHTS; series mostly up to 47.3 µM; activity change, negative = inhibition: at the top concentration; further: nearly all actives have a fitted effect of over 65% in size; on activity change, negative = inhibition: on the % scale 0 is the no-effect control and ±100 the full control effect

Which Potency does the source give for `Cc1ccnc(NCc2ccc(O)c3ncccc23)c1` here?
Its Potency is 8.96 µM (active).

`CCc1noc(-c2cccn3c(CNC(=O)COc4ccc(F)cc4)nnc23)n1` was tested. Which “activity change, negative = inhibition” value did it give?
The value was -18%.

How did the Potency turn out when `CC(=O)Nc1sc2c(c1-c1cc3ccccc3o1)CCNC2` was run?
Its Potency is 8.96 µM (active).

With `Cc1ccnc(NC(=S)N2CCN(c3ccc(O)cc3)CC2)c1` as the compound, how does the Potency read?
The Potency was 7.98 µM (active).
